# From PubChem
# Compounds with a hit are over-represented: about 4.2% of the library has one in this group of screens.
# NALP1 yeast inh: NALP1 inflammasome inhibitors in reconstituted yeast, colorimetric, S. cerevisiae, triplicate retest; inhibition, % at 10 µM; 280,000 tested, 0.61% active; S. cerevisiae NALP1/ASC/caspase-1 growth, X-gal OD620, 72 h; in the data active means inhibition mostly above about 24%, no sharp cut-off; inactive means mostly below about 32%
# NLRP3 yeast inh: NALP3 inflammasome inhibitors in reconstituted yeast, primary screen, luminescence, uHTS | Yeast reconstituted NLRP3/ASC/caspase-1, beta-gal luminescence, 24 h | inhibition, % at 10 µM | 330,000 tested, 0.39% active | AID 2825, 2010;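 active means inhibition of 50% or more; inactive means inhibition below 50%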;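 further: plate controls were induced DMSO wells for no effect and uninduced yeast grown without galactose for full effect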
# tim10-1 inh: growth inhibitors of tim10-1 mutant yeast, primary screen, luminescence, uHTS | S. cerevisiae tim10-1 ts strain growth, BacTiter-Glo, 24 h | inhibition, % at 20 µM | 330,000 tested, 2.2% active | AID 463190, 2010;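 active means inhibition of at least 40%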;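 further: mutant grown at 25 °C; 0% = DMSO wells with yeast and 100% = wells holding no yeast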
# TIM10 inh: growth inhibitors of isogenic TIM10 control yeast, primary screen, counter-screen for tim10-1 yeast inhibitor project, luminescence, uHTS; AID 463195, 2010; inhibition, % at 10 µM; 330,000 tested, 1.4% active; S. cerevisiae TIM10 strain growth, BacTiter-Glo luminescence, 24 h;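 active means inhibition of 40% or more at the single tested concentration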;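 further: wild-type TIM10 isogenic control strain grown at permissive 25 °C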
# V-ATPase pHluor: regulators of yeast V-ATPase proton pumping, primary screen, pHLuorin cytosolic pH fluorescence; AID 504577, 2011; S. cerevisiae; response, % at 10 µM; 350,000 tested, 0.37% active; in the data active means response mostly above about 7.3%, no sharp cut-off; inactive means mostly below about 5.4%; further: actives read high
# tim23-1 inh: growth inhibitors of tim23-1 mutant yeast, primary screen, luminescence, uHTS; 330,000 tested, 1.3% active; S. cerevisiae tim23-1 growth, BacTiter-Glo luminescence, 24 h; inhibition, % at 20 µM;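 active means growth inhibition of the mutant yeast at or above 50%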;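 further: temperature-sensitive mutant grown at 25 °C; plate controls were DMSO-treated mutant yeast for no effect and medium wells lacking yeast for full effect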
# tim10-1 conf: growth inhibitors of tim10-1 mutant yeast, confirmation, single concentration, luminescence, S. cerevisiae; shares compounds with tim10-1 inh; 7,400 tested, 56% active; inhibition, % at 20 µM; S. cerevisiae tim10-1 ts strain growth, BacTiter-Glo, 24 h; AID 463213, 2010;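 active means inhibition of yeast growth at or above a set limit in either of two repeat tests at 20 µM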;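 further: tim10-1 mutant grown at permissive 25 °C to find synthetic lethal compounds; 0% = DMSO yeast wells and 100% = medium wells without yeast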
# TIM10 conf: growth inhibitors of wild-type TIM10 yeast, confirmation, counter-screen for tim10-1 synthetic lethality project, single concentration, luminescence, S. cerevisiae | shares compounds with TIM10 inh | S. cerevisiae tim10 strain growth, BacTiter-Glo luminescence, 24 h | inhibition, % at 10 µM | 4,600 tested, 63% active;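 active means inhibition of yeast growth at or above a set limit in either of two replicates at 10 µM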;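 further: this counterscreen used the strain with wild-type TIM10; 0% = yeast with DMSO and 100% = medium wells lacking yeast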
# tim23-1 conf: tim23-1 mutant yeast growth inhibitors, confirmation, luminescence, single concentration | shares compounds with tim23-1 inh | S. cerevisiae tim23-1 growth, BacTiter-Glo luminescence, 24 h | inhibition, % at 20 µM | 4,400 tested, 83% active | AID 463218, 2010;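 active means inhibition above about 39% in either of two replicate wells at 20 µM, limit read from the data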;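 further: temperature-sensitive tim23-1 mutant grown at 25 °C; 0% = DMSO wells with yeast and 100% = medium wells without yeast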
# * = called active by the depositor; x = no result given.
SMILES,NALP1 yeast inh,NLRP3 yeast inh,tim10-1 inh,TIM10 inh,V-ATPase pHluor,tim23-1 inh,tim10-1 conf,tim23-1 conf,others
CCCN(c1nc(C)cc(OC)n1)S(=O)(=O)c1ccccc1,24,-8,44*,34,-1,51*,18,40*,
O=S1(=O)CCO[C@H]2Cc3ccccc3[C@H]2N1Cc1cccc(C(F)(F)F)c1,-1,47,16,1,3,-11,x,x,
COc1ccccc1-c1cc(C(=O)N/N=C/c2ccc(C)s2)c2ccccc2n1,14,11,42*,27,2,61*,29,65*,
C=CCNC(=O)/C(C#N)=C/c1c(C)nn(-c2ccc(Cl)cc2)c1Cl,17,16,63*,58*,1,56*,59*,66*,TIM10 conf=63*
CC(C)(C)C(=O)O/N=C(\N)COc1cccc(Cl)c1,x,18,40*,67*,-7,80*,28,69*,TIM10 conf=74*
CCOc1ccc(NS(=O)(=O)c2ccc3[nH]c(=O)cc(C(=O)O)c3c2)cc1,-7,9,13,5,x,3,x,x,
Cn1cc(CN(CCO)Cc2cccs2)c(-c2ccccc2F)n1,30,9,14,-7,-2,2,x,x,
Cc1cc(N2CCN(c3nc(-c4ccccc4)cs3)CC2)c2ccccc2n1,21,-1,51*,15,1,63*,42*,52*,
Cc1ccc2nc(-c3cccc(Br)c3)cc(C(=O)NCC3CCCO3)c2c1 (centres undefined),4,23,10,0,-2,35,x,x,
C#CCOCCOCCOCCNc1nc(N2CCN(C(=O)CCCCCCCCCCNC(=O)[C@H]([C@@H](C)CC)n3cc(CCCCCN)nn3)CC2)nc(N2CCN(C(=O)CCCCCCCCCCNC(=O)[C@H]([C@@H](C)CC)n3cc(CCCCN=C(N)N)nn3)CC2)n1,x,26,14,-9,2,40,x,x,
O=C(Oc1cccc2ccccc12)c1ccco1,0,5,24,18,-1,10,x,x,
CN1CCN(CCOCCOc2c(Cl)cc(Cl)cc2Cl)CC1,x,26,2,-7,-2,-12,x,x,
O=C(N=C1SCC(=O)N1c1ccccc1Cl)c1ccco1,6,-5,30,24,2,13,x,x,
CCOc1ccc(CCNC(=O)C2CCN(c3nnc(-n4cccc4)s3)CC2)cc1OCC,0,9,28,3,-2,25,x,x,
NNC(=O)c1cccc(COc2cccc(Br)c2)c1,1,7,45*,36,0,51*,29,18,
Cn1ncc([N+](=O)[O-])c1C(=O)N/N=C/c1c[nH]c2ccccc12,1,5,-6,3,1,12,x,x,
CSc1nnc(C)c(=O)n1COC(=O)/C=C/c1ccccc1,9,-21,15,-1,-2,15,x,x,
COc1ccc(-c2oc3ccccc3c(=O)c2OC(C)=O)cc1,3,4,42*,55*,-3,60*,34*,59*,TIM10 conf=48*
NNC(=O)CCN1CCN(Cc2ccccc2)CC1,-19,-10,6,0,-1,-8,x,x,
N#C/C(=C\c1cccc([N+](=O)[O-])c1)C(=O)Nc1cccnc1,6,-4,26,1,-1,28,x,x,
O=C(OCn1ncc(Cl)c(Cl)c1=O)c1cccc(C(F)(F)F)c1,-6,-4,72*,53*,-1,74*,72*,72*,TIM10 conf=39*
O=C1C=CC(=O)N1c1cccc(-c2ccccc2)c1,14,38,95*,95*,32*,51*,98*,98*,TIM10 conf=99*
COc1ccccc1C/C(N)=N/OC(=O)COc1cccc(C)c1C,6,-2,63*,53*,-1,70*,68*,62*,TIM10 conf=46*
O=C(OCC(=O)C12CC3CC(CC(C3)C1)C2)c1ccc(O)cc1O,x,13,53*,27,-4,76*,15,62*,
COc1ccc(CC(=O)OCC(=O)Nc2cccc(Cl)c2)cc1,13,11,16,6,4,24,x,x,
SMILES,NALP1 yeast inh,NLRP3 yeast inh,tim10-1 inh,TIM10 inh,V-ATPase pHluor,tim23-1 inh,tim10-1 conf,tim23-1 conf,others
O=C(NC(=S)N(CCc1ccccc1)CCc1ccccc1)c1ccco1,19,8,49*,42*,-1,51*,44*,51*,TIM10 conf=-10
CCN(CC)c1ccc2c(Cl)c(Br)c(=O)oc2c1,-6,6,60*,72*,-62,64*,59*,78*,TIM10 conf=68*
Cc1ccc(Cl)c2sc(NC(=O)C3=COCCO3)nc12,10,3,61*,42*,-2,72*,51*,54*,TIM10 conf=41*
COc1cccc(NC(=O)c2ccco2)c1,-1,28,6,18,-7,34,x,x,
O=[N+]([O-])/C=C/c1cn(Cc2ccc(F)cc2)c2ccccc12,6,-1,72*,69*,-5,65*,66*,71*,TIM10 conf=74*
CC(C)n1cnnc1SCC(=O)NCC(=O)Nc1ccc(F)cc1,x,10,24,15,-3,11,x,x,
O=C(O)c1cccc(N2C(=O)c3cc4cccc(Br)c4cc3C2=O)c1,11,14,5,-21,-2,50,x,24,
CC(C)(C)c1cc(S(=O)(=O)CCc2ccccn2)cc(C(C)(C)C)c1F,-6,1,48*,53*,-4,60*,45*,58*,TIM10 conf=52*
COc1ccc(C(=O)O/N=C(\N)Cc2ccc(Cl)c(Cl)c2)cc1OC,29,9,58*,88*,0,70*,34*,27,TIM10 conf=-13
O=C1Nc2ccccc2/C1=C/C(=O)c1cccs1,-36,30,51*,68*,4,55*,60*,-42,TIM10 conf=93*
CNc1nc(Cl)nc(NC(C)(C)C)n1,5,-6,-1,1,3,-5,x,x,
CC1=C(C#N)c2nc(N)c(C#N)c(C)c2/C1=C\c1ccc(C)cc1,17,21,73*,82*,x,56*,90*,68*,TIM10 conf=1
